Screening data from PubChem.
In the library only some 6% were active in any assay of this set; here they are far more common.
D1 agonist: Allosteric Agonists of the Human D1 Dopamine Receptor: qHTS; 1% of 360,000 active; activation, % at 2 µM; AID 504660, 2011; HEK293 T-REx D1 cells, calcium flux, agonist mode; in the data active = activation above about 30%; note: 0% is about no effect
Target sequence (P21728 whole entry, looked up): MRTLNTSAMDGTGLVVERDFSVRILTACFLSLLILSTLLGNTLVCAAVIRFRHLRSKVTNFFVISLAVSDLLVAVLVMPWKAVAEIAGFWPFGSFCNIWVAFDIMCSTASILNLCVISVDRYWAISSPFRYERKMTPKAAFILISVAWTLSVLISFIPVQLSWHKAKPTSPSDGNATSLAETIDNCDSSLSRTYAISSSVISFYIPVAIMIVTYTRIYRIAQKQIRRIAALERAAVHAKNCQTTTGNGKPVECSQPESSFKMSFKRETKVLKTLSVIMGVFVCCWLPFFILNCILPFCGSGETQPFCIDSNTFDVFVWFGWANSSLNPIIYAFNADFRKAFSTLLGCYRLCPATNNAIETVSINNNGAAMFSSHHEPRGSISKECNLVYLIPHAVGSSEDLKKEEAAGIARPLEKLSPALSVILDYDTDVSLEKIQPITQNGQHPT
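Tetracycline-induced HEK293 TREx D1 cells, force-coupled to calcium signalling, were dye-loaded with a no-wash calcium kit. Compound was pin-added after a 10 s baseline. Fluorescence was read kinetically at 1 cycle/s for 180 s, with calcium rises flagged as agonism.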
D1 antagonist: Antagonist of Human D 1 Dopamine Receptor: qHTS | D(1A) dopamine receptor (Homo sapiens), P21728 | HEK293 TREx D1 cells, calcium flux, dopamine EC80; active compounds read low | activity change, negative = inhibition, % at 10 µM | 3.2% of 360,000 active; in the data active = activity change below about -30%; note: % is set by controls: 0 for no effect and ±100 for the full control effect
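Inducible Hek293 Trex D1 cells (tetracycline, overnight, 30 C). Calcium dye 30–90 min RT. Antagonist mode: EC80 dopamine added after 180 s compound read.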
D1 PAM: Potentiators of Human D1 Dopamine Receptor: qHTS. 0.036% of 360,000 active. AID 504651, 2011. D(1A) dopamine receptor (Homo sapiens), P21728. HEK293 TREx D1 cells, calcium flux, dopamine EC20 potentiation. potentiation, % at 10 µM; in the data active = potentiation above about 30%; note: 0% is about no effect
D3 ag: qHTS of D3 Dopamine Receptor Agonist: qHTS | D(3) dopamine receptor (Homo sapiens), P35462 | D3R DiscoveRx beta-arrestin cells, luminescence, 90 min | max activation, % | 0.58% of 410,000 active | AID 652048, 2013; in the data active = max activation above about 30%; note: 0% is about no effect
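Agonist-mode cell screen: cells plated at 1500/well and incubated overnight at 37 °C, then exposed to library compounds for 90 min at 37 °C. Detection reagent was added for 30–60 min at room temperature, and luminescence was read.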
D3 antag: qHTS of D3 Dopamine Receptor Antagonist: qHTS; max response, negative = inhibition, %; D(3) dopamine receptor (Homo sapiens), P35462; D3R cells, DiscoveRx beta-arrestin luminescence, antagonist mode; active compounds read low; 2.5% of 360,000 active; in the data active = max response below about -50%; inconclusive = no clear call, values can overlap the other calls; note: % is set by controls: 0 for no effect and ±100 for the full control effect
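Cells expressing the human receptor were seeded at 1500 cells/well, incubated overnight at 37 degrees C in 5% CO2, then exposed to library compounds with dopamine controls for 90 minutes at 37 degrees C before luminescent detection.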
The depositor's hits bear a star; ? = inconclusive; . = no result shown; ! = a repeat was not active.

SMILES | D1 agonist | D1 antagonist | D1 PAM | D3 ag | D3 antag
O=C(COC(=O)c1ccc(Cl)nc1)NCc1ccc(F)cc1 | . | . | . | -8 | -50*
CC(C)c1ccc(NC(=O)C2=CC=CN3CCS(=O)(=O)N=C23)cc1 | 14 | -32* | -6 | 3 | 26
Cc1cc(C)n2ncc(C(=O)NCCc3ccccc3)c2n1 | 0 | -33* | 4 | -6 | -9
COc1ccc2nc3sc(C(=O)NCCN4CCc5ccccc5C4)cc3cc2c1 | 1 | -4 | 10 | -51 | -68*
COc1ccc(S(=O)(=O)Nc2ccc(CC#N)cc2)cc1 | 6 | -33* | -2 | 1 | -22
CCC(C(=O)Nc1ccc(C(=O)Nc2ccccc2C(=O)O)cc1)c1ccccc1 (centres undefined) | 2 | -65* | -5 | 17 | 35
CN1C(=O)/C(=C\c2ccc(N(C)C)cc2)OC1=S | 523* | -66* | -6 | 5 | 6
Cc1cccnc1C(NC(=O)C1CCN(Cc2ccc(Oc3ccccc3)cc2)CC1)c1ccccc1 (centres undefined) | . | . | . | -22 | -81*
Clc1cccc(OCCN2CCOCC2)c1 | 2 | 18 | 3 | 4 | -66*
COc1ccc(/C=C\C(=O)NCC(=O)N/N=C/c2ccc(O)cc2O)cc1 | 1 | 1 | -10 | 4 | -7
COc1cc(OC)cc(-c2nc3ccccc3c(=O)n2OC(=O)c2ccccc2C)c1 | 2 | 0 | 0 | 34* | 81
Cc1ccc(CCNC(=O)c2cc3c(s2)-c2c(C)cccc2OC3)cc1 | 0 | 17 | -5 | -3 | .
Oc1c(CN2CCOCC2)cc(COCc2ccccc2)c2cccnc12 | 1 | 5 | 3 | -23 | -67*
CCC1CCCCN1C(=O)Cn1c(=O)n(-c2ccccc2C(F)(F)F)c(=O)c2c(C)c(C(=O)N(C)C)sc21 (centres undefined) | 3 | -13 | -3 | 7 | .
Cc1cc(C)nc(Nc2ncc(O)n2-c2ccc(C)c(C)c2)n1 | 2 | 0 | 11 | -18 | -20
O=C(C[C@H]1C/C=C\C[C@H](NC(=O)OCC2c3ccccc3-c3ccccc32)C(=O)OC[C@H](Cc2ccccc2)NC1=O)N[C@H](CO)Cc1ccccc1 | . | . | . | -19 | -51*
CN(Cc1ccccc1)S(=O)(=O)c1ccc(OCC(=O)N2CCOCC2)cc1 | 8 | -32* | -3 | 10 | -14
CC(C)(C)C(=O)OCOC(=O)[C@@H]1N2C(=O)[C@@H](N=CN3CCCCCC3)[C@H]2SC1(C)C | -1 | -4 | -4 | 32*! | 0
COc1ccc(-c2cc(=O)c3cc(OCC(=O)OC(C)C)ccc3o2)cc1 | 19 | -60* | -1 | 6 | .
O=C(NCCCN1CCOCC1)c1c(O)c2cc(Br)cc(Br)c2[nH]c1=O | 4 | -36* | -2 | 12 | -25
CN(C)CCNc1oc(COc2ccc(-c3ccccc3)cc2)nc1C#N | 40* | -8 | -3 | -20 | -20
CCCCNC(=O)CSc1nc2ccccc2nc1Cc1ccc(Cl)cc1 | 1 | -1 | -3 | -9 | .
C[C@@H]1[C@H](O)[C@@H](C)/C=C/C=C\C=C\C=C\C=C\C=C\C=C\[C@H](O[C@@H]2O[C@H](C)[C@@H](O)[C@H](N)[C@@H]2O)C[C@@H]2O[C@](O)(C[C@@H](O)C[C@@H](O)[C@H](O)CC[C@@H](O)C[C@@H](O)CC(=O)O[C@H]1C)C[C@H](O)[C@H]2C(=O)O (stereo in doubt) | . | . | . | -14 | .
COC(=O)c1ccc(NC(=S)NCCc2cccc(C)c2)cc1 | 21 | -29 | -10 | 1 | -4
CC(C)CCn1c(=O)c2sccc2n2c(CCCC(=O)NC3CCC(C)CC3)nnc12 (centres undefined) | 0 | -5 | -3 | -19 | .
SMILES | D1 agonist | D1 antagonist | D1 PAM | D3 ag | D3 antag
CC(C)(C)OC(=O)C[C@@H]1C/C=C\C[C@@H](CC(=O)NCCO)C(=O)NC[C@@H](c2ccccc2)OC1=O | . | . | . | -7 | -63*
CCCC(=O)c1cc(O)c(O)cc1O | . | . | . | 14 | .
Cc1cccc(NC(=O)CCNS(=O)(=O)c2cccc3nonc23)c1 | 3 | -50*! | -3 | -6 | -19
COc1ccc(S(=O)(=O)N(CC(=O)Nc2ccc(OC)cc2OC)c2ccc(Cl)cc2)cc1 | 3 | 8 | -4 | -4 | .
COc1cc(C#Cc2c(-c3cncn3C)n(C)c3ccc(-c4ccc(OC)c(OC)c4)cc23)cc(OC)c1 | 2 | . | -5 | 70* | 105
COc1ccc(C(=O)NC(=S)N2CCN(c3ccc([N+](=O)[O-])cc3)CC2)cc1 | 5 | -31* | -5 | -3 | ?
COc1ccc(-c2noc(-c3ccc(N4CCCC4)c([N+](=O)[O-])c3)n2)cc1OC | 7 | -38* | -2 | 11 | .
COc1cccc(NC(=O)COc2ccc(Br)c(C)c2)c1 | 2 | -37* | -5 | -3 | 2
CC(C)COc1ccc(C(=O)NCC2OCCc3ccccc32)cc1 (centres undefined) | 2 | -31* | -1 | 7 | .
CCOc1ccc(S(=O)(=O)N(CC(=O)NC2CCCC2)c2ccc(F)cc2)cc1 | . | . | . | 8 | -52*
CC(C)c1cccc(-c2csc(C(C)(O)c3ccccc3)n2)c1 (centres undefined) | . | . | . | -15 | -57*
CC1CCCCN1CCCNC(=O)c1ccc2c(c1)sc1nc(-c3ccc(F)cc3)cn12 (centres undefined) | -1 | -13 | 1 | -22 | .
O=C(c1ccc(CSc2nc3ccncc3n2Cc2cccc(F)c2)cc1)N1CCCCC1 | -2 | -4 | 2 | 2 | .
CCCC(=O)OC1=CN(Cc2ccccc2)S(=O)(=O)c2ccccc21 | 12 | -7 | -2 | 0 | .
Cn1c2ccccc2c2cc(/C=N/NC(=O)c3ccc(O)cc3O)ccc21 | 1 | -1 | -1 | -4 | -7
Cn1c(=O)c(=O)n(C)c2cc(NC(=O)c3cccc(F)c3)c(Cl)cc21 | 0 | 6 | -1 | -3 | .
OCCNCCCCOc1cccc(Br)c1 | 17 | -2 | -2 | -26 | -27
Cc1ccc(C)c(NS(=O)(=O)c2ccc3c(c2)n(C)c(=O)n3C)c1 | 2 | -11 | -1 | 0 | .
O=C(/C=C/c1ccccc1)CCN1CCCCC1 | . | . | . | -21 | -88*
Cc1nc2ccccc2c2oc(C(=O)N3CC(C)CC(C)C3)cc12 (centres undefined) | 1 | 3 | 2 | 0 | 9
COC(=O)c1cccc(S(=O)(=O)N2CCCCC2)c1 | 1 | -10 | -1 | -12 | ?
Cc1ccc(S(=O)(=O)N2CCC(C(=O)NCCc3ccccn3)CC2)cc1 | 1 | -58* | -7 | -8 | -5
Cc1ccc(NC(=O)Cn2c(=O)c(C(F)(F)F)nc3ccccc32)c(C)c1 | 1 | -23 | -2 | 4 | .
